Drawing on PubChem BioAssay (NCATS), this text covers activation for six compounds.

Records with an inconclusive call do not appear. Calls of active or inactive are those of the source. The call rests on the fitted dose curve; in most records, active means well fitted activation curve with a large enough effect; inconclusive means small, poorly fitted or top-dose-only effect; inactive means no such curve, though single readings can be large or run the other way.

In the assay the target is Cellular tumor antigen p53 (Homo sapiens) (UniProt P04637). Briefly: Primary qHTS for small molecule compounds that upregulate eGFP-tagged delta133p53alpha (in N-terminal) cells. (AID 2060322).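 Further: series mostly up to about 56 µM; 0% = DMSO vehicle and 100% = reference activator; nearly all actives have a fitted effect of over 75% in size.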 The settings on record: NCI-H358 eGFP-delta133p53alpha fluorescence, 24 h; activation: stronger effect = higher value. Put shortly: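 NCI-H358 cells pre-induced 24 h with 10 ng/ml doxycycline to express N-terminal eGFP-delta133p53alpha, then dosed 24 h at 37C without doxycycline; fixed, Hoechst-stained, GFP intensity by laser scanning cytometry, normalized to DMSO (0%) and 57.5 uM 5-azacytidine (100%).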
Sequence of Cellular tumor antigen p53 (Homo sapiens) (P04637 whole entry, looked up): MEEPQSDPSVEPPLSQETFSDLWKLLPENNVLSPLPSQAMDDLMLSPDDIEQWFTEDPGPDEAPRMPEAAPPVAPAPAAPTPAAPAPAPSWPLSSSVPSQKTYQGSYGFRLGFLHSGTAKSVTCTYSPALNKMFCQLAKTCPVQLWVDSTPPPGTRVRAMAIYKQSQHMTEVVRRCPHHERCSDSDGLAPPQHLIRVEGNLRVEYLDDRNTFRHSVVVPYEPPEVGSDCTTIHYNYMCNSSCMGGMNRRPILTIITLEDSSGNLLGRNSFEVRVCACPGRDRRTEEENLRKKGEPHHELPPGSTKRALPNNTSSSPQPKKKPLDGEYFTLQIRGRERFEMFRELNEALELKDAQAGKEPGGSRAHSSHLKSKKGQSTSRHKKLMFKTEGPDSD
A general note: Quantitative high-throughput screening tests each substance at several concentrations.
`CCCCCCCCCCCCCC[N+](C)(C)Cc1ccccc1`: the activation was 27.6% (inactive). The figure for `C[C@@H](O)[C@H](N)C(=O)O` is -18.4% (inactive); for `CC(=O)NCC(=O)N1[C@H]2CC[C@H]1c1cc(Nc3ncc(C(F)(F)F)c(NC4CCC4)n3)ccc12` it is 32.7% (inactive); for `CCOC(=O)C(O)c1ccccc1` (stereo unspecified) it is -24.3% (inactive). As for `CO[C@@H]1[C@@H](O[C@@H]2O[C@H](C)[C@@H](O[C@H]3C[C@@](C)(O)[C@@H](O)[C@H](C)O3)[C@H](N(C)C)[C@H]2O)[C@@H](CC=O)C[C@@H](C)[C@@H](O[C@@H]2CC[C@H](N(C)C)[C@@H](C)O2)/C=C/C=C/C[C@@H](C)OC(=O)C[C@H]1OC(C)=O`, the activation is -19.8% (inactive).

`CC(C)Cc1ccc(CC(=O)O)cc1`: the activation was -36.8% (inactive).
